# Calls of active or inactive are those of the source. The calls were made as follows: active = hit-call score of the fitted dose curve at least 0.9, where 1 is the maximum; inactive = score below 0.9.
# Tests used:
# [1] = ATG_ISRE_CIS: Attagene CIS-FACTORIAL HepG2 Assay for human Interferon Regulatory Factor 1 (IRF1) binding to an Interferon-Stimulated Response Element (ISRE) (AID 2282948); conditions: HepG2 ISRE cis-reporter (Attagene), mRNA transcription readout; actives raise or lower the signal
# In short: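 Uses HepG2 liver cells transfected with cis-regulated reporters and measures mRNA 24 h post-dosing through RT-PCR, primer-extension labelling and capillary electrophoresis, with DMSO as negative control.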
# [2] = ATG_M_32_CIS: Attagene CIS-FACTORIAL HepG2 Assay for M32 Transcription Factor (Internal Marker) (AID 2282949); conditions: HepG2 Attagene cis-factorial M32 reporter, mRNA; actives raise or lower the signal;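 also: background control marker of the multiplexed CIS panel rather than a real target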
# In short: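 Transient MRTU transfection of HepG2; 24 h compound treatment; TriZol RNA, oligo(dT) RT, reporter PCR, 6-FAM primer extension, HpaI cut, CE. Gain/loss of signal vs DMSO.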
# [3] = ATG_M_06_CIS: Attagene CIS-FACTORIAL HepG2 Assay for M06 Transcription Factor (Internal Marker) (AID 2282950); conditions: HepG2 Attagene CIS-FACTORIAL M06 internal marker reporter; actives raise or lower the signal
# In short: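 HepG2 cells transiently transfected with cis-regulated multiple reporter transcription units were exposed to chemical for 24 h; reporter mRNA was quantified by RT-PCR, 6-FAM primer labelling, HpaI digestion and capillary electrophoresis, fitted bidirectionally against DMSO.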
# [4] = target: Hypoxia-inducible factor 1-alpha (Homo sapiens) (UniProt Q16665); test: ATG_HIF1a_CIS: Attagene CIS-FACTORIAL HepG2 Assay for human Hypoxia Inducible Factor 1 (HIF1A) (AID 2282951); conditions: HepG2 Attagene cis-factorial HIF1a reporter transcription; actives raise or lower the signal
# Hypoxia-inducible factor 1-alpha (Homo sapiens), sequence (Q16665 whole entry, looked up): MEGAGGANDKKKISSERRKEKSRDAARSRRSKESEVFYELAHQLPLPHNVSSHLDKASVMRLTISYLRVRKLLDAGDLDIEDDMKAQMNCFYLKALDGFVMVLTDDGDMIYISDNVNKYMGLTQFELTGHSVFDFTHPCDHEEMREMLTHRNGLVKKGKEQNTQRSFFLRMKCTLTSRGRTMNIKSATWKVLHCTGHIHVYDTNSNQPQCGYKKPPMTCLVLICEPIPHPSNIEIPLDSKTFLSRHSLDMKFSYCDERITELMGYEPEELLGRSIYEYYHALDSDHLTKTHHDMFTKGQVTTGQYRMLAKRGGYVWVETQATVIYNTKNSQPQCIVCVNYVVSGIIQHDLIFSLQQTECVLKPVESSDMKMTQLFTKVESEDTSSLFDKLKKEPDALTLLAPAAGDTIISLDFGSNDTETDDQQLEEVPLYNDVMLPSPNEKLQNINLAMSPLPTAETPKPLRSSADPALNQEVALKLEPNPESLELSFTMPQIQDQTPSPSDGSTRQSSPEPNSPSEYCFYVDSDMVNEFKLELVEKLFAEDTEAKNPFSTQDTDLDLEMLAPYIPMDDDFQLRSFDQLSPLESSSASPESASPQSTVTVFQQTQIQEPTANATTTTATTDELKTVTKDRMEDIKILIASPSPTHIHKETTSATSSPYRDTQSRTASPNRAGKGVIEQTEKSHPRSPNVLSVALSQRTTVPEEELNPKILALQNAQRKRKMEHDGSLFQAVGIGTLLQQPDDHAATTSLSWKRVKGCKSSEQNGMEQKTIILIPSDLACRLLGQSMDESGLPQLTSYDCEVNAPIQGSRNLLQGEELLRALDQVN
# In short: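 HepG2 cells transiently transfected with multiple cis-regulated reporter transcription units measure endogenous transcription factor activity. After 24 h exposure, reporter mRNA is quantified by RT-PCR with 6-FAM labelling, HpaI digestion and capillary electrophoresis. Bidirectional fitting against DMSO.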
# [5] = target: Hepatocyte nuclear factor 6 (Homo sapiens) (UniProt Q9UBC0); test: ATG_HNF6_CIS: Attagene CIS-FACTORIAL HepG2 Assay for human Hepatocyte Nuclear Factor 6 (HNF6) (AID 2282952); conditions: HepG2 Attagene cis-factorial HNF6 reporter transcription; actives raise or lower the signal
# Hepatocyte nuclear factor 6 (Homo sapiens), sequence (Q9UBC0 whole entry, looked up, the tested form may be a part): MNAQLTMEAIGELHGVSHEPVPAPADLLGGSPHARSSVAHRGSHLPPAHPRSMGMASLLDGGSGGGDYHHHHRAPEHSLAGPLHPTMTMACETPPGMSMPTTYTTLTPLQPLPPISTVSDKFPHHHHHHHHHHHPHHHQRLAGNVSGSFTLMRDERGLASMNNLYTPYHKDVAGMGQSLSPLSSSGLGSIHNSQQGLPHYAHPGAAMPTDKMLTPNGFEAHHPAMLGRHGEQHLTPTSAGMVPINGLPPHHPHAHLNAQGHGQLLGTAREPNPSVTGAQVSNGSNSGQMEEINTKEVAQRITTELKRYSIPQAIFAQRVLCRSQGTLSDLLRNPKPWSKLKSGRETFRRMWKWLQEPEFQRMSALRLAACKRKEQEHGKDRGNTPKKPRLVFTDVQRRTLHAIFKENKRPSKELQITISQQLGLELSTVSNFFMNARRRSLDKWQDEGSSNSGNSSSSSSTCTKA
# In short: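 Using cis-element reporters in HepG2 liver cells, the assay tracks endogenous factor-driven transcription 24 h post-dosing. Signal comes from 6-FAM-labelled, HpaI-digested RT-PCR fragments, with gain or loss scored against DMSO.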
# [6] = target: Heat shock factor protein 1 (Homo sapiens) (UniProt Q00613); test: ATG_HSE_CIS: Attagene CIS-FACTORIAL HepG2 Assay for human Heat Shock Transcription Factor 1 (HSE) (AID 2282953); conditions: HepG2 HSE cis-reporter, Attagene RNA transcription; actives raise or lower the signal
# Heat shock factor protein 1 (Homo sapiens), sequence (Q00613 whole entry, looked up): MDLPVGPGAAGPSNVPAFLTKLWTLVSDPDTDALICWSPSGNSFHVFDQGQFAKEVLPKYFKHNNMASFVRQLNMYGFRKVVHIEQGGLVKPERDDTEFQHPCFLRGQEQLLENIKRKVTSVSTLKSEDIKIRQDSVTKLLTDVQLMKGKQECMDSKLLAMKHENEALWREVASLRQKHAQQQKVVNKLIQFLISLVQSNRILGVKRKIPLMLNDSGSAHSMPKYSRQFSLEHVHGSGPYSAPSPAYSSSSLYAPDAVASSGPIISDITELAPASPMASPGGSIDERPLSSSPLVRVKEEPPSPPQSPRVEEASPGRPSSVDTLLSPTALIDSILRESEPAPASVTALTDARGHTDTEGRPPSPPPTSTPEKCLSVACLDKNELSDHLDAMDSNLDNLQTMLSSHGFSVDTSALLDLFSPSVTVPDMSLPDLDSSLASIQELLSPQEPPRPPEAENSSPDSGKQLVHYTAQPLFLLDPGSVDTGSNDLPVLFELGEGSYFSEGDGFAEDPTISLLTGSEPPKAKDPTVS
# In short: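 HepG2 cells transiently transfected with multiple reporter transcription units under cis-regulatory promoter control, measuring endogenous transcription factor activity. After 24 h chemical exposure, reporter mRNA quantified by RT-PCR, fluorescent labelling, HpaI digestion and capillary electrophoresis; bidirectional fit versus DMSO.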
# [7] = ATG_MRE_CIS: Attagene CIS-FACTORIAL HepG2 Assay for human Metal Responsive Element (MRE) (AID 2282954); conditions: HepG2 MRE cis-reporter transcription, Attagene multiplex; actives raise or lower the signal
# In short: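 Multiplexed cis-reporter assay in human HepG2 liver cells, 24 h incubation with test chemical. Reporter transcripts measured by RT-PCR and capillary electrophoresis; values from bidirectional curve fitting versus DMSO.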
# [8] = ATG_PBREM_CIS: Attagene CIS-FACTORIAL HepG2 Assay for human Phenobarbital-responsive Enhancer Module (PBREM) (AID 2282955); conditions: HepG2 PBREM cis-reporter, Attagene multiplexed transcription; actives raise or lower the signal
# In short: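 HepG2 cells transiently transfected with multiple cis-regulated reporter units measure endogenous transcription factor activity; 24 h compound exposure. Reporter mRNA quantified by RT-PCR, fluorescent labelling, HpaI digestion and capillary electrophoresis; bidirectional fit versus DMSO.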
# [9] = target: Paired box protein Pax-6 (Homo sapiens) (UniProt P26367); test: ATG_Pax6_CIS: Attagene CIS-FACTORIAL HepG2 Assay for human Paired Box 6 (PAX6) (AID 2282956); conditions: HepG2 CIS-FACTORIAL PAX6 reporter transcription, RNA readout; actives raise or lower the signal
# Paired box protein Pax-6 (Homo sapiens), sequence (P26367 whole entry, looked up): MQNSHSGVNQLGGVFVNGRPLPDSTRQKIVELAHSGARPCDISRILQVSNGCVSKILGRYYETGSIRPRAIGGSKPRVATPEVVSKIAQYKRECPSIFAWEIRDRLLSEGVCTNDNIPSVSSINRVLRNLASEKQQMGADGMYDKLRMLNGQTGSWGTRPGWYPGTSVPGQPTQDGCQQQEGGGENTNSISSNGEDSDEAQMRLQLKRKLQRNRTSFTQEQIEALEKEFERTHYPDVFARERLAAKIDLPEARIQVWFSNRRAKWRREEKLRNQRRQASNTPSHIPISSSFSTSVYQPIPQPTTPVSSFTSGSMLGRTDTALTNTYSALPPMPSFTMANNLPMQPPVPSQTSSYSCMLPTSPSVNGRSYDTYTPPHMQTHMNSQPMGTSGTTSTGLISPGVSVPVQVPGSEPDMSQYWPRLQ
# In short: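 DMSO-referenced bidirectional fits of reporter mRNA fluorescence; HepG2 with transient cis-promoter MRTUs, 24 h post-dose, RT-PCR plus capillary electrophoresis detection.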
# [10] = ATG_PXRE_CIS: Attagene CIS-FACTORIAL HepG2 Assay for human Pregnane X Receptor Element (PXRE) (AID 2282957); conditions: HepG2 Attagene CIS-FACTORIAL PXRE reporter, mRNA; actives raise or lower the signal
# In short: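 Using HepG2 transfected with multiple reporter transcription units, endogenous factor-driven transcription was scored as reporter mRNA after 24 h exposure.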
# [11] = ATG_RORE_CIS: Attagene CIS-FACTORIAL HepG2 Assay for human RAR-related Orphan Receptor Element (RORE) (AID 2282959); conditions: HepG2 Attagene cis-factorial RORE reporter, mRNA; actives raise or lower the signal
# In short: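 HepG2 cells carrying transiently transfected cis-regulated reporter units; RORE-driven reporter mRNA quantified 24 h post-dosing by RT-PCR, 6-FAM primer extension, HpaI digestion and capillary electrophoresis. Bidirectional fit versus DMSO.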
# [12] = ATG_Sox_CIS: Attagene CIS-FACTORIAL HepG2 Assay for human SRY-box transcription factor (SOX) (AID 2282960); conditions: HepG2 Attagene cis-factorial SOX reporter, mRNA; actives raise or lower the signal
# In short: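 HepG2 cells transiently transfected with multiple cis-regulated reporter units, then dosed for 24 h. Reporter mRNA quantified by RT-PCR, fluorescent labelling, HpaI digestion and capillary electrophoresis; bidirectional fit versus DMSO.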
# [13] = target: Transcription factor Sp1 (Homo sapiens) (UniProt P08047); test: ATG_Sp1_CIS: Attagene CIS-FACTORIAL HepG2 Assay for human Specificity Protein 1 (Sp1) (AID 2282961); conditions: HepG2 Sp1 cis-reporter transcription, actives raise or lower the signal
# Transcription factor Sp1 (Homo sapiens), sequence (P08047 whole entry, looked up): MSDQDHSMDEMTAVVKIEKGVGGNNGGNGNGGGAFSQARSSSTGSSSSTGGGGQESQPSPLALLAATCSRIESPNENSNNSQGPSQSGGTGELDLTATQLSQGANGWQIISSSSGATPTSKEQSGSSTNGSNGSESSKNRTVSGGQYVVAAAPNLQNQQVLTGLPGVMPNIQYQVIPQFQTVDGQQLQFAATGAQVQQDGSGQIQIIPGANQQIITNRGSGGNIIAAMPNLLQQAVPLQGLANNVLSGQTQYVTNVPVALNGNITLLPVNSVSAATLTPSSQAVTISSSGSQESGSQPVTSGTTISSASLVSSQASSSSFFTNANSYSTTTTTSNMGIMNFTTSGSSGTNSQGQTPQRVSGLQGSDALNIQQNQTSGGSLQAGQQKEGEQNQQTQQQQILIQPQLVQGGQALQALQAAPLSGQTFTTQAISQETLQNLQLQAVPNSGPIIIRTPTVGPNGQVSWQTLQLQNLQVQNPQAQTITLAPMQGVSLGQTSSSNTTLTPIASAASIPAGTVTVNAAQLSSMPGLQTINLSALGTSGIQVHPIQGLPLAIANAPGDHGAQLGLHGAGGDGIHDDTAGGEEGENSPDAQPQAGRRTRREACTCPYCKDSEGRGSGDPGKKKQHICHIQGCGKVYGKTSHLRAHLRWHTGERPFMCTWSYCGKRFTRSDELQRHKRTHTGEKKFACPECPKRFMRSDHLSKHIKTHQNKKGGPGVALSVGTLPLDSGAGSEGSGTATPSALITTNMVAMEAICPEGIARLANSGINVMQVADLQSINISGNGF
# In short: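 HepG2 cells transiently transfected with multiplexed cis-regulated reporter constructs, chemical exposure 24 h. Reporter mRNA quantified by RT-PCR with capillary electrophoresis; bidirectional fit relative to DMSO.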
# [14] = ATG_SREBP_CIS: Attagene CIS-FACTORIAL HepG2 Assay for human Sterol Regulatory Element Binding (SREBP) (AID 2282962); conditions: HepG2 Attagene cis-factorial SREBP reporter, mRNA; actives raise or lower the signal
# In short: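 In this cis-format assay, HepG2 liver cells express reporters controlled by promoter elements responsive to native transcription factors. Exposure lasts 24 h; reporter mRNA fluorescence from capillary electrophoresis gives the signal, fitted bidirectionally against DMSO.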
# [15] = target: Signal transducer and activator of transcription 3 (Homo sapiens) (UniProt P40763); test: ATG_STAT3_CIS: Attagene CIS-FACTORIAL HepG2 Assay for human Signal Transducer and Activator of Transcription 3 (STAT3) (AID 2282963); conditions: HepG2, Attagene cis-factorial STAT3 reporter transcription; actives raise or lower the signal
# Signal transducer and activator of transcription 3 (Homo sapiens), sequence (P40763 whole entry, looked up): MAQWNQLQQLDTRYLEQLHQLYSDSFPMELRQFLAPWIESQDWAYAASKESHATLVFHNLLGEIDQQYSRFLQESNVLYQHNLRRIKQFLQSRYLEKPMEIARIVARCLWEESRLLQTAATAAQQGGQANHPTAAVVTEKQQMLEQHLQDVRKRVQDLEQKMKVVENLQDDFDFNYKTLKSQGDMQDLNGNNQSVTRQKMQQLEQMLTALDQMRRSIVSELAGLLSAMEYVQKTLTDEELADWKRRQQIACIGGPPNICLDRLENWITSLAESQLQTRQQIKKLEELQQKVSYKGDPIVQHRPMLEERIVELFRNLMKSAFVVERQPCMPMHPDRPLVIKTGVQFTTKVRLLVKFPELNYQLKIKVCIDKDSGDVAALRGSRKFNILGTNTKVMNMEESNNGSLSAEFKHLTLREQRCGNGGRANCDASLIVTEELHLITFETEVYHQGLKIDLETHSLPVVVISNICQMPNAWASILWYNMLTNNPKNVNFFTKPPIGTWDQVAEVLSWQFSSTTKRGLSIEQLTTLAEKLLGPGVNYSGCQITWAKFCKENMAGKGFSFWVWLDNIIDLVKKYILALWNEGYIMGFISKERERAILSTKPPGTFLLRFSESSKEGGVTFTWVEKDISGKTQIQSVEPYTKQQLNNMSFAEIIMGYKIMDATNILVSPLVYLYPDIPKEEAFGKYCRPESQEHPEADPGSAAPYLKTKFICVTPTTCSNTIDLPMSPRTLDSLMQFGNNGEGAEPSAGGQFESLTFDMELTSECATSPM
# In short: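 Cis-factorial format: endogenous transcription factors in HepG2 drive transfected reporter units. After 24 h treatment, reporter RNA was reverse-transcribed, amplified, FAM-labelled and HpaI-digested before CE analysis; activity scored in both directions against DMSO.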
# [16] = ATG_TA_CIS: Attagene CIS-FACTORIAL HepG2 Assay for human TA Basal Promoter (AID 2282964); conditions: HepG2 Attagene CIS-factorial TA basal promoter reporter; actives raise or lower the signal
# In short: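 HepG2 cells transiently transfected with multiplexed cis-promoter reporter units, dosed 24 h. Reporter mRNA measured by RT-PCR, 6-FAM labelling, HpaI digestion and capillary electrophoresis; bidirectional fit versus DMSO baseline, serving as background control.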
# [17] = ATG_TCF_b_cat_CIS: Attagene CIS-FACTORIAL HepG2 Assay for human T-Cell-Factor with beta-catenin (TCF/b-cat) (AID 2282965); conditions: HepG2 TCF/beta-catenin cis-reporter transcription, actives raise or lower the signal
# In short: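 Endogenous TCF/LEF activity read as reporter transcript level via RT-PCR and capillary electrophoresis fluorescence in transfected HepG2, 24 h exposure; gain or loss of signal fitted against DMSO controls.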
# [18] = ATG_TAL_CIS: Attagene CIS-FACTORIAL HepG2 Assay for human TAL Basal Promoter (AID 2282966); conditions: HepG2 Attagene cis-factorial TAL promoter reporter; actives raise or lower the signal;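 also: background control endpoint measuring basal TAL promoter reporter mRNA not a specific factor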
# In short: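 After 24 hours of chemical exposure, transfected HepG2 cells yielded RNA that was converted to 6-FAM-labelled, HpaI-digested reporter fragments for capillary electrophoresis. Values derive from bidirectional fitting against DMSO controls.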
# [19] = ATG_TGFb_CIS: Attagene CIS-FACTORIAL HepG2 Assay for human Transforming Growth Factor (TGF) (AID 2282967); conditions: HepG2 Attagene CIS TGFb reporter, mRNA transcription; actives raise or lower the signal
# In short: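 HepG2 cells transiently transfected with cis-promoter-driven multiplexed reporter units; 24 h compound exposure. Reporter mRNA measured by RT-PCR, 6-FAM labeling, HpaI digestion and capillary electrophoresis; bidirectional fit versus DMSO baseline.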
# [20] = ATG_PPRE_CIS: Attagene CIS-FACTORIAL HepG2 Assay for human Peroxisome Proliferator-activated Response Element (PPRE) (AID 2282958); conditions: HepG2 PPRE cis-element reporter, Attagene transcription factor profiling; actives raise or lower the signal
# In short: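 HepG2 cells are transiently transfected with multiplexed cis-promoter reporter units to report endogenous PPAR activity. After 24 h dosing, reporter mRNA is read by RT-PCR and capillary electrophoresis. Fitting is bidirectional against DMSO.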
compound,measurement,setting,value
C=CC(F)(C(F)(F)F)C(F)(F)C(F)(F)F (stereo unspecified),outcome,[1],inactive
same,outcome,[2],inactive
same,outcome,[3],inactive
same,outcome,[4],inactive
same,outcome,[5],inactive
same,outcome,[6],inactive
same,outcome,[7],inactive
same,outcome,[8],inactive
same,outcome,[9],inactive
same,outcome,[10],inactive
same,outcome,[11],inactive
same,outcome,[12],inactive
same,outcome,[13],inactive
same,outcome,[14],inactive
same,outcome,[15],inactive
same,outcome,[16],inactive
same,outcome,[17],inactive
same,outcome,[18],inactive
same,outcome,[19],inactive
CC(=Cc1ccccc1)[N+](=O)[O-],AC50,[1],7.14 µM (active)
same,outcome,[2],inactive
same,outcome,[3],inactive
same,outcome,[4],inactive
same,outcome,[5],inactive
same,AC50,[6],4.41 µM (active)
same,outcome,[7],inactive
same,AC50,[8],13.7 µM (active)
same,AC50,[9],11.1 µM (active)
same,AC50,[10],4.02 µM (active)
same,outcome,[11],inactive
same,outcome,[12],inactive
same,outcome,[13],inactive
same,outcome,[14],inactive
same,outcome,[15],inactive
same,outcome,[16],inactive
same,outcome,[17],inactive
same,outcome,[18],inactive
same,outcome,[19],inactive
CN(C)[C@@H]1C(=O)C(C(N)=O)=C(O)[C@@]2(O)C(=O)C3=C(O)c4c(O)ccc(Cl)c4[C@@](C)(O)[C@H]3C[C@@H]12,outcome,[1],inactive
same,outcome,[2],inactive
same,outcome,[3],inactive
same,outcome,[4],inactive
same,outcome,[5],inactive
same,outcome,[6],inactive
same,outcome,[7],inactive
same,outcome,[8],inactive
same,outcome,[9],inactive
same,outcome,[10],inactive
same,outcome,[11],inactive
same,outcome,[12],inactive
same,outcome,[13],inactive
same,outcome,[14],inactive
same,outcome,[15],inactive
same,outcome,[16],inactive
same,outcome,[17],inactive
same,outcome,[18],inactive
same,outcome,[19],inactive
CC(C)(COCC1CO1)COCC1CO1 (stereo unspecified),outcome,[1],inactive
same,outcome,[2],inactive
same,outcome,[3],inactive
same,outcome,[4],inactive
same,outcome,[5],inactive
same,outcome,[6],inactive
same,AC50,[7],100 µM (active)
same,outcome,[8],inactive
same,AC50,[10],27.3 µM (active)
same,outcome,[20],inactive
same,outcome,[11],inactive
same,outcome,[12],inactive
same,outcome,[13],inactive
same,outcome,[14],inactive
same,outcome,[15],inactive
same,outcome,[16],inactive
same,outcome,[17],inactive
same,outcome,[19],inactive
O=S1OC[C@@H]2[C@H](CO1)[C@]1(Cl)C(Cl)=C(Cl)[C@@]2(Cl)C1(Cl)Cl (stereo partly specified),outcome,[1],inactive
same,outcome,[2],inactive
same,outcome,[3],inactive
same,outcome,[4],inactive
same,outcome,[5],inactive
same,outcome,[6],inactive
same,AC50,[7],66.4 µM (active)
same,AC50,[8],26.4 µM (active)
same,outcome,[9],inactive
same,AC50,[10],2.34 µM (active)
same,outcome,[11],inactive
same,outcome,[12],inactive
same,outcome,[13],inactive
same,outcome,[14],inactive
same,outcome,[15],inactive
same,outcome,[16],inactive
same,outcome,[18],inactive
BrCC(Br)c1ccccc1 (stereo unspecified),outcome,[1],inactive
same,outcome,[2],inactive
same,outcome,[3],inactive
same,outcome,[4],inactive
same,outcome,[5],inactive
same,outcome,[6],inactive
same,outcome,[7],inactive
same,outcome,[9],inactive
same,AC50,[10],27.3 µM (active)
same,outcome,[20],inactive
same,outcome,[11],inactive
same,outcome,[12],inactive
same,outcome,[13],inactive
same,outcome,[14],inactive
same,outcome,[15],inactive
same,outcome,[16],inactive
same,outcome,[17],inactive
same,outcome,[18],inactive
same,outcome,[19],inactive
CN(N=O)c1ccc([N+](=O)[O-])cc1,outcome,[1],inactive
same,outcome,[2],inactive
same,outcome,[3],inactive
same,outcome,[4],inactive
same,outcome,[5],inactive
same,outcome,[6],inactive
same,outcome,[7],inactive
same,AC50,[10],18.6 µM (active)
same,outcome,[11],inactive
same,outcome,[12],inactive
same,outcome,[13],inactive
same,outcome,[14],inactive
same,outcome,[15],inactive
same,outcome,[16],inactive
same,outcome,[17],inactive

# Source: PubChem BioAssay (EPA / NIEHS)
